Source: publication PMC4336329 (PLoS ONE, 2015)
About 14,000 (4.5%) of roughly 310,000 compounds showed an effect of 50% or more. Effects have a minus sign here. The entries come from a sample that favours strong results as a whole.

These molecules were tested against human ether-à-go-go-related gene (hERG) potassium channel (human, UniProt Q12809) (assay: primary screen, population patch clamp on CHO cells stably expressing hERG; higher = less effect of the substance).
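Further: peak tail current of the secondary pulse compared with the same well before compound.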

human ether-à-go-go-related gene (hERG) potassium channel, sequence (Q12809 whole entry, looked up): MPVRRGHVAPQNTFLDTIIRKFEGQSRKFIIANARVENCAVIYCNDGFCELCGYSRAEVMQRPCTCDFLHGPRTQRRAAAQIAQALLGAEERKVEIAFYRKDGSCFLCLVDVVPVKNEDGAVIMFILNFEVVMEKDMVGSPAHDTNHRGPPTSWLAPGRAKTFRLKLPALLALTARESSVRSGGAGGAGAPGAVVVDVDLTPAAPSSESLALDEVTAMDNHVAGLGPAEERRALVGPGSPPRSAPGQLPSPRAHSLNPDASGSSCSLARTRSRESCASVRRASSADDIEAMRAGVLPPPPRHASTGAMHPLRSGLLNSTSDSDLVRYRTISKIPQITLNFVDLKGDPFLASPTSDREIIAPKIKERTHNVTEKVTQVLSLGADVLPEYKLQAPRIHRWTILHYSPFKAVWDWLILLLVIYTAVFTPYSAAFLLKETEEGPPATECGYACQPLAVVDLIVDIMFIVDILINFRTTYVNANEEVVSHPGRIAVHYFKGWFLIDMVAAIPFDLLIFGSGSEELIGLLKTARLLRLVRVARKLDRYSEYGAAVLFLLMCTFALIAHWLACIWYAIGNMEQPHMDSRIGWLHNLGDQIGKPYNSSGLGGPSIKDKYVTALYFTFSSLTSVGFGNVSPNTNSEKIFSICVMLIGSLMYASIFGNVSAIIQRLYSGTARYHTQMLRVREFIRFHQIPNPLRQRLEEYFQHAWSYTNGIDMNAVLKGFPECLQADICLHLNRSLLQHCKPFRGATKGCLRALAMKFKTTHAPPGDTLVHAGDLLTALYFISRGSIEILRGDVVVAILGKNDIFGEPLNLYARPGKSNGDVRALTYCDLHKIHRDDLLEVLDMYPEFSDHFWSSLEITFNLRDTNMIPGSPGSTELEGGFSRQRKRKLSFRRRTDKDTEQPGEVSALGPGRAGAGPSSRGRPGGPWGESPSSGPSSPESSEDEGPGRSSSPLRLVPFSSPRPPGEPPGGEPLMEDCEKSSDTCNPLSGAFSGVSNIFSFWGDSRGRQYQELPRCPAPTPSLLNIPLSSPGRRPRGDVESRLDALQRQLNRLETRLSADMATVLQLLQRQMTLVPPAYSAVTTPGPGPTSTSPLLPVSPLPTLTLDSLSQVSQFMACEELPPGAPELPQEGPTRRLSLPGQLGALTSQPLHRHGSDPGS

| SMILES | hERG current change (%, negative = inhibition) at 10uM |
| --- | --- |
| Cc1ccc(CN2CCC(c3cc(-c4ccc(Cl)cc4)n[nH]3)CC2)cc1 | -78.8% |
| CC(=O)Oc1ccc2oc(=O)c3c(c2c1)CCCN3C(=O)CN1CCOCC1 | 1.97% |
| CCOc1cccc(OCCCCn2ccnc2)c1 | -9.04% |
| CCCCOC(=O)c1ccc(NC(=O)C(=O)NCc2ccncc2)cc1 | -8.29% |
| CCCCc1ccc2[nH]cc(CCN)c2c1.Cl | -9.69% |
| COCCCN(C(=O)c1ccccc1F)c1nc(-c2ccc(OC)cc2)cs1 | 8.7% |
| O=C(NCc1ccco1)Nc1ccc2snnc2c1 | 2.51% |
| CCOc1ccc2nc(N(CCN(CC)CC)C(=O)c3ccc([N+](=O)[O-])cc3)sc2c1.Cl | -65.7% |
| CCC(C)NS(=O)(=O)c1ccc(F)c(C(=O)Nc2c(F)cc(F)cc2Br)c1 (stereo not drawn) | -60.8% |
| CCOc1ccc(-n2c(C)nnc2SCC(=O)N(CC)CC)cc1 | 2.63% |
| CCCn1c(=O)c(C(=O)c2ccccc2)nc2ccccc21 | -27.4% |
| CCNC(=O)c1ccccc1NC(=O)c1cccc(S(=O)(=O)N2CCOCC2)c1 | -71.5% |
| CCN(CC)CCN1C(=O)Cn2c(C)c(C)c3cccc1c32.O=C(O)C(O)C(O)C(=O)O | -65.1% |
| OCC[C@@H]1C[C@@H](O)[C@H](O)[C@@]2(Cc3ccccc3CCO2)O1 | 11% |
| COc1ccc(N2CCN(C(=O)C34CCC(C)(C(=O)C3)C4(C)C)CC2)cc1 (stereo not drawn) | -0.453% |
| CCn1cc(C(=O)N2CCN(c3ccccc3OC)CC2)c2cc(OC)c(OC)cc2c1=O | -1.96% |
| COc1cc(CN(C)CC2CCCN(CCc3ccccc3F)C2)cc(Cl)c1OC (stereo not drawn) | -69.8% |
| CC(C)N1CCN(Cc2nc3ccccc3s2)CC1CCO (stereo not drawn) | -37.6% |
| COc1cc(OC)nc(NC(=O)CN2CCN(c3ccc(F)cc3)CC2)n1 | -20.1% |
| COc1cccc(NC(=O)CN(C)C(=O)c2ccc3c(c2)CC(c2ccccc2)OC3=O)c1 (stereo not drawn) | -66.9% |
| O=C(NCC(O)COc1ccc([N+](=O)[O-])cc1)c1ccccc1 (stereo not drawn) | -40.4% |
| Clc1ccc(C[n+]2cc(-c3ccccc3)n3c2CCCCC3)c(Cl)c1.[Br-] | -74.4% |

| SMILES | hERG current change (%, negative = inhibition) at 10uM |
| --- | --- |
| CC1Cc2nc(SCC(=O)Nc3nccs3)n(Cc3ccccc3)c(=O)c2S1 (stereo not drawn) | 2.84% |
| Cc1ccccc1C(=O)NNC(=O)Nc1ccccc1 | 11.6% |
| Cc1ccc(/C=C/C(=O)Nc2nnc(SCc3ccc(C#N)cc3)s2)o1 | -11% |
| Cc1cccc(NC(=S)NC2CC3CCCC(C2)N3Cc2cccs2)c1C (stereo not drawn) | -37.9% |
| O=C(c1cccs1)N1CCCC(c2nc(-c3ccc(F)cc3)no2)C1 (stereo not drawn) | -51.7% |
| CC1CCCCC1NC(=O)c1cc2c(=O)n3ccccc3nc2n1C (stereo not drawn) | 4.32% |
| C1CCC(OCCN2CCN(CCOC3CCCCC3)CC2)CC1 | -37.1% |
| COc1ccc(C(=O)c2ccc(N3CCOCC3)c([N+](=O)[O-])c2)cc1 | -43.7% |
| COc1ccc(C(=O)CC(=O)C(=O)Nc2cc(OC)c(OC)c(OC)c2)cc1 | 8.58% |
| N#C/C(=C/c1ccc(-c2ccccc2[N+](=O)[O-])o1)C(=O)NCCN1CCCCC1 | -69.1% |
| Cc1sc(NC(=O)c2ccco2)c(CN2CCCCC2)c1C | -49.9% |
| O=C(c1cnc2nc3ccccc3n2c1)c1cc(F)ccc1O | 2.44% |
| O=C1C2CCCN2C(c2ccccc2)N1c1nccs1 (stereo not drawn) | 17.7% |
| COc1ccccc1CNCc1ccc(C)cc1.O=C(O)C(=O)O | -6.14% |
| O=C(NC1CCCCC1)N1CCSC1=Nc1ccccc1 | -5.04% |
| COc1ccccc1NC(=O)c1ccccc1NC(=O)c1cc(Cl)ccc1NC(=O)c1ccco1 | 2.97% |
| CCOC(=O)C1(CCc2ccccc2)CCN(C(=O)CN2C(=O)CSC2=O)CC1 | -23.3% |
| COc1ccc(CNC(=O)c2coc(=O)c3ccccc23)cc1 | -27.3% |
| OC(COc1ccc(F)cc1Cl)CN1CCC(Cc2ccccc2)CC1 (stereo not drawn) | -84.6% |
| CCC(CC)NCc1ccc2c(c1)c1ccccc1n2CC.O=C(O)C(=O)O | -28.5% |
| COC(=O)c1nc2cc3c(cc2c(C)c1C(=O)OC)OCO3 | 10.8% |
| OC(Cn1c2ccccc2c2ccccc21)C[n+]1cccc2ccccc21.[O-][Cl+3]([O-])([O-])[O-] (stereo not drawn) | -33.5% |

| SMILES | hERG current change (%, negative = inhibition) at 10uM |
| --- | --- |
| Cc1ccc(S(=O)(=O)N2CCC(C(=O)Nc3ccc(C(C)C)cc3)CC2)cc1 | -11.5% |
| CCOC(=O)CCCCC(=O)c1[nH]c(=O)[nH]c1CN1CCOCC1 | 20% |
| CCOC(=O)c1cnc2c(C)c(Cl)ccc2c1N1CCN(CC)CC1.Cl | -29.5% |
| O=C(Nc1nnc(C2=COCCO2)o1)c1cccc(F)c1 | 16.7% |
| Cc1ccc(-n2cc(CN3CCC(CO)(Cc4cccc(C(F)(F)F)c4)CC3)cn2)cc1 | -76% |
| CN(C)S(=O)(=O)c1ccc(N2CCCC2)c(C(=O)N2CCN(S(=O)(=O)c3cccc(F)c3)CC2)c1 | -10.7% |
| Nc1nonc1C(=Nc1ccc(Br)cc1)NO | 8.76% |
| COc1ccc(-c2ccc(-c3noc(-c4ccccc4C)n3)c(OC)n2)cc1 | 6.35% |
| CC1(C)Cc2c(C#N)c(N3CCN(C(=O)c4ccco4)CC3)nc(Cc3ccccc3)c2CO1 | -25.3% |
| O=c1cc(O)c2c(=O)n(-c3ccccc3)c3c(c2o1)CCCCC3 | -0.822% |
| COc1ccc(-c2nc(CSCC(=O)NCc3ccc4c(c3)OCO4)c(C)o2)cc1 | -6.05% |
| OC(COc1ccc(OCc2ccccc2)cc1)CN1CCCCC1 (stereo not drawn) | -39.6% |
| Cc1cccc(C)c1NC(=S)N(CCN(C)C)C(C)c1cccnc1 (stereo not drawn) | -9.34% |
| O=C(CCCc1ccccc1)N1CCN(C2CCCCC2)CC1 | -70.8% |
| COCCNc1ccc(S(=O)(=O)N2CCCC2)cn1 | 13.2% |
| CCC1CCCCN1CCCNC(=O)C1CCCN(c2nn3c(=O)cc(C)nc3s2)C1 (stereo not drawn) | 12.2% |
| CCOc1nc(NCCN2CCOCC2)nc(NC(C)C)n1 | -9.84% |
| O=C(COC(=O)c1cnccn1)Nc1ccc(Cl)cc1C(F)(F)F | 0.684% |
| CN(C)c1ccc(C2(O)C(=O)c3ccccc3C2=O)cc1 | 23.4% |
| O=C(NC1CCCC1)C(c1ccncc1)N(C(=O)c1csnn1)c1ccc(Cl)cc1 (stereo not drawn) | -10.4% |
| CC1(C)C2CCC(C2)C1(C)NC(=O)CN1CCCC1.Cl (stereo not drawn) | -0.213% |
| COc1ccc(NS(=O)(=O)c2cccc(C(=O)NCC(c3ccc(OC)cc3)N3CCOCC3)c2)cc1 (stereo not drawn) | -26.1% |

| SMILES | hERG current change (%, negative = inhibition) at 10uM |
| --- | --- |
| COC(=O)C[C@H]1c2cc(C(F)(F)F)ccc2S(=O)(=O)N1c1ccc(N(C)C)cc1 | -20.9% |
| Cc1cccc(NC(=O)c2ccccc2NC(=O)C(C)(C)C)n1 | -0.982% |
| CCc1ccccc1NC(=O)N1CCCC(CCC(=O)N(C)CCc2ccccn2)C1 (stereo not drawn) | 13.1% |
| Cc1nn(-c2ccccn2)c2c1C(c1ccncc1)C1=C(CC(C)(C)CC1=O)N2 (stereo not drawn) | -50.8% |
| Cl.OC(CNC1CCCC1)COCCOc1ccc(Br)cc1 (stereo not drawn) | -27.4% |
| Cl.O=C(CCN1CCN(C/C=C/c2ccccc2)CC1)Nc1ccccc1Cl | -76.4% |
| O=C(NCCc1ccccc1)c1ccccc1Cl | 3.33% |
| O=C(Cn1nc2n(c1=O)-c1ccccc1SC2)N/N=C/c1ccncc1 | -1.97% |
| Cc1[nH]c2ccccc2c(=O)c1SC(F)(F)C(F)C(F)(F)F (stereo not drawn) | -5.97% |
| CCN(CCNC(=O)C1CCN(Cc2nc(-c3ccc(Cl)cc3)oc2C)CC1)c1ccccc1 | -65.9% |
| CCc1nn(CC(=O)NCCCN2CCN(C)CC2)c(=O)c2cc3sccc3n12 | 7.04% |
| CC(NC(=O)COc1ccccc1)C(=O)NC1=NCCS1 (stereo not drawn) | 0.963% |
| O=C(Nc1ccc(C(=O)N2CCCC2)cc1)c1ccccc1F | -4.82% |
| Cc1ccc(S(=O)(=O)N(CC2CO2)c2cc(Cl)ccc2Cl)cc1 (stereo not drawn) | -6.93% |
| COc1ccccc1CC(=O)N1CCN(c2ccccc2)CC1 | 9.19% |
| CN(C)Cc1ccccc1C1(O)c2ccccc2CSc2ccccc21.Cl (stereo not drawn) | 9.09% |
| CCOC(=O)C1CCCN(C(=O)CS(=O)(=O)Cc2ccccc2)C1 (stereo not drawn) | 15.3% |
| COc1ccc(C(=O)CC(=O)C(=O)Nc2ccc(OC)c(Cl)c2)cc1 | 12.9% |
| CN(C)C1=NC[C@H](Cc2ccccc2)N1CCc1cccc(F)c1 | -64.1% |
| CCOC(=O)N1CCC(NC(=O)CSCc2nc(-c3ccccc3Cl)oc2C)CC1 | -19.5% |
| Nc1c(Cl)cc(C2=NCCn3c2c2ccc(C(F)(F)F)cc2[n+]3[O-])cc1Cl | -26.1% |
